# In paper PMC8384837, “Expanding the binding specificity for RNA recognition by a PUF domain”:
# Tests used:
# Assay in all cases: yeast three-hybrid, YBZ-1, SC-Leu-His + 0.5 mM 3-AT, 4 days
# Details in all cases: tags: N-Gal4 AD-HA kept; label: inside an RPR1-promoter hybrid RNA with tandem MS2 sites; ssRNA
# [1] = biological target: PUM1 PUF domain R8-KHW (Homo sapiens, UniProt Q14671 828-1176, N1122K;Y1123H;Q1126W)
# How it was run: (§1)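 The interaction score is the log change in variant frequency from input to selection. Scores were computed in log2 with a pseudocount of 1 for absent variants, using Illumina sequencing of PCR-amplified repeat regions. The input came from four days on SC-Leu and the selection from four days on SC-Leu-His + 0.5 mM 3-AT. The cells were strain YBZ-1 (LexA–MS2 coat fusion, HIS3 reporter) co-expressing Pumilio-1 PUF domain libraries and matching RNA elements from a centromeric plasmid.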
# [2] = biological target: PUM1 PUF domain R3-APA (Homo sapiens, UniProt Q14671 828-1176, C935A;R936P;Q939A)
# How it was run: as §1
# [3] = biological target: PUM1 PUF domain R5-IYG (Homo sapiens, UniProt Q14671 828-1176, C1007I;R1008Y;Q1011G)
# How it was run: as §1
# [4] = biological target: PUM1 PUF domain R4-GRN (Homo sapiens, UniProt Q14671 828-1176, N971G;H972R;Q975N)
# How it was run: as §1
# [5] = biological target: PUM1 PUF domain R4-APF (Homo sapiens, UniProt Q14671 828-1176, N971A;H972P;Q975F)
# How it was run: as §1
# [6] = biological target: PUM1 PUF domain R3-VYW (Homo sapiens, UniProt Q14671 828-1176, C935V;R936Y;Q939W)
# How it was run: as §1
# [7] = biological target: PUM1 PUF domain R5-FRM (Homo sapiens, UniProt Q14671 828-1176, C1007F;Q1011M)
# How it was run: as §1
# [8] = biological target: PUM1 PUF domain R3-SGE (Homo sapiens, UniProt Q14671 828-1176, C935S;R936G;Q939E)
# How it was run: as §1
# [9] = biological target: PUM1 PUF domain R3-RVA (Homo sapiens, UniProt Q14671 828-1176, C935R;R936V;Q939A)
# How it was run: as §1
# [10] = biological target: PUM1 PUF domain R3-RRW (Homo sapiens, UniProt Q14671 828-1176, C935R;Q939W)
# How it was run: as §1
# [11] = biological target: PUM1 PUF domain R3-EFA (Homo sapiens, UniProt Q14671 828-1176, C935E;R936F;Q939A)
# How it was run: as §1
# [12] = biological target: PUM1 PUF domain R3-TSR (Homo sapiens, UniProt Q14671 828-1176, C935T;R936S;Q939R)
# How it was run: as §1
# [13] = biological target: PUM1 PUF domain R7-RKL (Homo sapiens, UniProt Q14671 828-1176, S1079R;N1080K;E1083L)
# How it was run: as §1
# [14] = biological target: PUM1 PUF domain R7-KRL (Homo sapiens, UniProt Q14671 828-1176, S1079K;N1080R;E1083L)
# How it was run: as §1
# [15] = biological target: T1, PUM1 PUF domain R6-DFE (Homo sapiens, UniProt Q14671 828-1176, N1043D;Y1044F;Q1047E)
# T1 sequence: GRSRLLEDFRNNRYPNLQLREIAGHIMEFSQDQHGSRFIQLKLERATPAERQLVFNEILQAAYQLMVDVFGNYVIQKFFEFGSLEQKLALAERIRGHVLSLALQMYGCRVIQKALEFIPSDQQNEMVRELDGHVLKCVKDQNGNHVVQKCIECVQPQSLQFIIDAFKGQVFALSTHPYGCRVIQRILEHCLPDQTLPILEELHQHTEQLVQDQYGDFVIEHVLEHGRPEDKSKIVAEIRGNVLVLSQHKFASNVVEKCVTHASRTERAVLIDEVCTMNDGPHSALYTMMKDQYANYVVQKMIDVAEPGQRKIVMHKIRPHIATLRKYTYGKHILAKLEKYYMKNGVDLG
# How it was run: as §1
# [16] = biological target: PUM1 PUF domain R2-GWF (Homo sapiens, UniProt Q14671 828-1176, N899G;Y900W;Q903F)
# How it was run: as §1
sequence,measurement,setting,value
GGCUAGAACUAGUGGAUCCCCCGGCGCCCGGCGGCUCGAGCCCGGGUAAGUGUAAAUAGUCUGCAUGCCGCCGGGCGCCAUGCCUGCAGGUCGACUCUAGAAAACAUG,binding signal,[1],3.88 log2 enrichment (interaction score)
same,binding signal,[2],2.14 log2 enrichment (interaction score)
same,binding signal,[3],4.13 log2 enrichment (interaction score)
same,binding signal,[4],2.76 log2 enrichment (interaction score)
same,binding signal,[5],3.52 log2 enrichment (interaction score)
same,binding signal,[6],6.32 log2 enrichment (interaction score)
same,binding signal,[7],3.16 log2 enrichment (interaction score)
GGCUAGAACUAGUGGAUCCCCCGGCGCCCGGCGGCUCGAGCCCGGGUAAGCGUAAAUAGUCUGCAUGCCGCCGGGCGCCAUGCCUGCAGGUCGACUCUAGAAAACAUG,binding signal,[1],5.39 log2 enrichment (interaction score)
GGCUAGAACUAGUGGAUCCCCCGGCGCCCGGCGGCUCGAGCCCGGGUAAGUGUAAGUAGUCUGCAUGCCGCCGGGCGCCAUGCCUGCAGGUCGACUCUAGAAAACAUG,binding signal,[8],4.96 log2 enrichment (interaction score)
same,binding signal,[9],0.81 log2 enrichment (interaction score)
GGCUAGAACUAGUGGAUCCCCCGGCGCCCGGCGGCUCGAGCCCGGGUAAGUGUAAUUAGUCUGCAUGCCGCCGGGCGCCAUGCCUGCAGGUCGACUCUAGAAAACAUG,binding signal,[10],3.94 log2 enrichment (interaction score)
same,binding signal,[11],3.24 log2 enrichment (interaction score)
same,binding signal,[12],2.25 log2 enrichment (interaction score)
same,binding signal,[9],2.31 log2 enrichment (interaction score)
same,binding signal,[6],4.86 log2 enrichment (interaction score)
GGCUAGAACUAGUGGAUCCCCCGGCGCCCGGCGGCUCGAGCCCGGGUAAGUUUAAAUAGUCUGCAUGCCGCCGGGCGCCAUGCCUGCAGGUCGACUCUAGAAAACAUG,binding signal,[13],4.32 log2 enrichment (interaction score)
same,binding signal,[14],5.24 log2 enrichment (interaction score)
GGCUAGAACUAGUGGAUCCCCCGGCGCCCGGCGGCUCGAGCCCGGGUAAGUCUAAAUAGUCUGCAUGCCGCCGGGCGCCAUGCCUGCAGGUCGACUCUAGAAAACAUG,binding signal,[13],3.94 log2 enrichment (interaction score)
same,binding signal,[14],5.65 log2 enrichment (interaction score)
GGCUAGAACUAGUGGAUCCCCCGGCGCCCGGCGGCUCGAGCCCGGGUAAGUGGAAAUAGUCUGCAUGCCGCCGGGCGCCAUGCCUGCAGGUCGACUCUAGAAAACAUG,binding signal,[15],2.5 log2 enrichment (interaction score)
GGCUAGAACUAGUGGAUCCCCCGGCGCCCGGCGGCUCGAGCCCGGGUAAGUGUAAAAAGUCUGCAUGCCGCCGGGCGCCAUGCCUGCAGGUCGACUCUAGAAAACAUG,binding signal,[16],3.4 log2 enrichment (interaction score)
GGCUAGAACUAGUGGAUCCCCCGGCGCCCGGCGGCUCGAGCCCGGGUAAGUGUCAAUAGUCUGCAUGCCGCCGGGCGCCAUGCCUGCAGGUCGACUCUAGAAAACAUG,binding signal,[7],2.1 log2 enrichment (interaction score)
